The structures appear in SMILES notation. In all, about 68,000 compounds went through this assay and about 2,700 (4%) showed an effect of 50% or more. Shown is part of a subset that was picked to be rich in strong results.

The test deals with Plasmodium berghei. Nature of the test: Screen against P. berghei liver stage (PbLuc), transformed with Luciferase, at 2uM. The format is functional, HepG2. As to conditions: tested at 2 uM.
Take `c1csc(-c2noc(CCCNC3CCc4ncnn4C3)n2)c1` (centres undefined): the INHIBITION was -15.69%.
The result for `Clc1cccc(N[C@H]2CCCN[C@H]2Cc2ccccc2)c1` reads -34.37%.
The result for `COc1c(C)cnc(CN2CCCC2c2noc(C)n2)c1C` (centres undefined) reads 4.87%; that for `Cc1cc(N2CCN(c3ccc(=O)[nH]n3)CC2)nc(-c2ccncc2)n1`, -2.96%; that for `c1ccc([C@@H]2CN(Cc3cccnc3)C[C@H]2c2cc[nH]n2)cc1`, 50.94%.
The result for `Cc1sc(-n2cnnn2)c(C(=O)NC(C)C)c1C` reads -21.53%; that for `COCCCNC(=O)CN(C)C(C)c1nc(C)no1` (centres undefined), 35.5%.
For `Fc1cccc(Cl)c1CN1CCC(c2n[nH]c3ncccc23)CC1`, the INHIBITION came to 53.65%.
`Cc1nnc(NC(=O)CN2CCCC2c2noc(C3CC3)n2)s1` (centres undefined): the INHIBITION is -32.11%.
Regarding `Cc1noc(C)c1CCC(=O)N1CCn2cccc2C1C` (centres undefined), the INHIBITION is -39.01%.
The result for `Cc1ccccc1C(=O)Nc1cnn(CC(=O)NC2CCCC2)c1` reads -24.24%.
The result for `CCN(CC)CCN(CC(C)C)c1cc(C(F)(F)F)nc2ncnn12` reads -13.12%.
The result for `Cc1c(C(=O)N2CCC(C(O)c3ccc(Cl)cc3)CC2)cnn1C` (centres undefined) reads 10.22%; that for `Cc1cc(NCc2cc3n(n2)CCCN(C(=O)C2CCC2)C3)ncn1`, 19.13%.
Turning to `Cc1noc(C)c1CS(=O)(=O)CC(=O)NCCc1cccs1`, the INHIBITION is -49.96%.
The result for `Cn1cccc1C(=O)N1CCN(CC2CC2)c2ncccc2C1` reads 8.13%; that for `OCC1CCCCN1Cc1cc(O)c2cccc(F)c2n1` (centres undefined), 24.36%; that for `COc1cccc(CN2CCCC2c2c(C)nn(C)c2C)c1` (centres undefined), 61.53%.
The result for `Cc1cnc(C)c(N2CCC(c3nnc(CN(C)C)n3C3CC3)CC2)n1` reads -13.88%; that for `CCN(Cc1cnc(NCc2ccccc2)nc1)C1CCS(=O)(=O)C1` (centres undefined), -30.2%.
Turning to `Cc1ccsc1-c1nccn1CCN1CCCCC1CO` (centres undefined), the INHIBITION was -12.08%.
For `Fc1cnc(N2CCC3(CC2)CC(OCc2cccnc2)CO3)nc1` (centres undefined), the INHIBITION is recorded as 11.18%.
As to `Cc1cnn(CC2CN(c3ccc(C#N)cn3)CCO2)c1` (centres undefined), the INHIBITION is listed as -11.2%.
The result for `CN1CCN(CC[C@@H]2CC[C@H](O)[C@@H](C(=O)Nc3ccccc3)O2)CC1` reads 29.85%; that for `Cc1ccccc1N1CCN(C(=O)CC(C)C)CC1`, 56.49%.
The result for `Cn1cccc1CN(C(=O)Cc1cccs1)C1CC1` reads 51.96%.
On to `CN1CCC(N(C)C(=O)CCc2ccc(F)c(F)c2)C1=O` (centres undefined), for which the INHIBITION was 20.14%.
As for `Cc1cc(C(=O)N2CCN(CC(O)Cn3cccn3)CC2)c(C)o1` (centres undefined), the INHIBITION is listed as 12.62%.
The result for `Cc1cccc(C(=O)NC2CCN(c3cnn(C)c3)C2=O)c1C` (centres undefined) reads 13.53%.
The result for `COc1ccc2c(ccn2CCC(=O)NCc2ccc(C(=O)O)cc2)c1` reads 42.94%; that for `O=S1(=O)COCCN1Cc1ccc(F)c(F)c1`, 22.52%; that for `Cc1noc(C)c1CNc1cccc(C(=O)N2CCCC(O)C2)c1` (centres undefined), -82.3%.
The result for `CCNc1ncc(C(=O)NCCc2csc(-c3ncccn3)n2)cn1` reads 69.79%; that for `CCc1nc(C)c(-c2nccn2CC2CCCCO2)[nH]1` (centres undefined), 54.75%; that for `CN(C)C(=O)NC1COC2(CCN(Cc3ccccc3)CC2)C1` (centres undefined), 0.14%.
As for `Cc1ccc(-c2noc([C@H](N)CC(C)C)n2)nn1`, the INHIBITION was found to be 24.55%.
Consider `COCc1cccc(NC(C(N)=O)c2ccc(Br)cc2)c1` (centres undefined), for which the INHIBITION was 0.53%.
The result for `CCOc1ccccc1C(CC(=O)Nc1ncc(C)s1)NC(C)=O` (centres undefined) reads -32.89%; that for `O=S(=O)(CC1CCCO1)Nc1cc(Cl)ccc1-n1cccn1` (centres undefined), -69.64%; that for `Cc1cnn(CC2CN(Cc3nc(C4CC4)no3)CCO2)c1` (centres undefined), -18.67%.
In the case of `Fc1cc(Cl)cnc1N1CCCC(c2nccn2Cc2ccccn2)C1` (centres undefined), the INHIBITION is given as 3.97%.
The result for `CSCC(C)(O)CNS(=O)(=O)c1cccc(C)c1` (centres undefined) reads 9.27%; that for `O=C(Cc1ccccn1)N1CCCC(c2nccn2CC2CCC2)C1` (centres undefined), 54.47%; that for `COc1ncnc2c1CCN(c1cc(C(F)(F)F)ncn1)CC2`, 52.08%.
Consider `COc1ccc(CNC(=O)c2ccc(Br)cn2)cc1`, for which the INHIBITION is 21.97%.
The result for `CC(C)CSCCN1CCCN(S(C)(=O)=O)CC1` reads -14.71%; that for `Cc1cnn(CCNCc2c(C(C)C)nn(C)c2Cl)c1`, 31.81%; that for `O=C(CN1CCCC1)N1CCCC(CNS(=O)(=O)Cc2ccccc2)C1` (centres undefined), -4.77%.
On to `OC1CCN(c2ccnc(NCCc3ccccc3Cl)n2)C1` (centres undefined), for which the INHIBITION is given as 0.72%.
The result for `CCOc1cc(CN(C)CCC#N)ccc1OC(F)F` reads 14.17%; that for `c1coc(CN2CCO[C@@]3(CCC[C@@H]3COCc3nccs3)C2)c1`, 54.25%.
The result for `CCOc1ccccc1CCNC(=O)NCC(O)c1ccsc1` (centres undefined) reads 53.63%; that for `Cc1cc(C(=O)N2CC[C@@]3(C[C@@H](NS(C)(=O)=O)CCO3)C2)no1`, 19.51%.
Regarding `CN1CCCN(S(=O)(=O)c2cccc(C(=O)N3CCCCCC3)c2)CC1`, the INHIBITION is on record as 54.75%.
The result for `COc1cc(N2CCC(c3nccn3Cc3ccccc3)CC2)ncn1` reads -2.99%; that for `O=C(NCc1cccc(F)c1)NCC(O)c1cccc(F)c1` (centres undefined), -70.27%; that for `O=C(c1ccc(=O)[nH]c1)N1CCC(Oc2cccc(C(F)(F)F)c2)CC1`, 57.75%.
As for `CCS(=O)(=O)NC1CCCN(Cc2ccn(C)c(=O)c2)C1` (centres undefined), the INHIBITION came out at -21.09%.
As for `CCc1ncc(C(=O)N2CCN(C(=O)COc3ccccc3)CC2)cn1`, the INHIBITION is on record as -28.5%.
`Cc1ccc(C(=O)N2CCN(C(=O)Nc3ccccn3)CC2)o1`: the INHIBITION is 60.93%.
The result for `OC1(CN2CCOC(Cn3cccn3)C2)CCCCC1` (centres undefined) reads -1.88%; that for `CC1CCN(CCCNS(=O)(=O)c2cc(F)cc(F)c2)CC1`, 14.52%.
For the compound `Cc1n[nH]c(C)c1C1CCCN1C(=O)c1cc(Br)c[nH]1` (centres undefined), the INHIBITION was 56.21%.
The result for `COc1cc(C(=O)NS(=O)(=O)c2cccc(C#N)c2)cc(OC)c1Br` reads 41.76%; that for `CCN(Cc1cccc2c1OCO2)C(=O)NCc1ccccn1`, -5.39%.
The result for `Cc1noc(C)c1CNc1ccc2nc(C3CC3)sc2c1` reads 25.21%.
The result for `CCc1noc(CN2CCCC(Cn3nc(C)nc3C)C2)n1` (centres undefined) reads 21.39%; that for `COc1ccc(OC)c2c(C)cc(N(C)Cc3cc(C)on3)nc12`, 38.87%.
Turning to `O=C(CCCc1ccccn1)NCC(O)c1c(F)cccc1F` (centres undefined), the INHIBITION was 17.98%.
The result for `CC1(c2ncc(CN3CCN(c4ncccn4)CC3)cn2)CCCCO1` (centres undefined) reads -30.88%.
The result for `CCOCC(=O)N1CCC2(CC1)COC(COCc1ccccn1)C2` (centres undefined) reads 18.05%; that for `CCN(Cc1ccncc1)C1CCCN(C/C=C/c2ccc(F)cc2)C1` (centres undefined), 27.95%; that for `Cc1cc(C(F)(F)F)nc(CNC(=O)CCC2CCCN(C)C2)n1` (centres undefined), -28.09%.
The result for `Cc1cc(NC(=O)CN2CCN(c3nccs3)C(C)C2)no1` (centres undefined) reads -2.82%; that for `CCCS(=O)(=O)N1CCC(n2nc(-c3cc(C)oc3C)ccc2=O)CC1`, -17.72%.
As for `CC(C)(O)CN1CCN(C(=O)c2cccn2Cc2ccncc2)CC1`, the INHIBITION was -51.5%.
The result for `c1cc(-c2cnc(C3CCNCC3)cn2)n[nH]1` reads 66.18%; that for `CS(=O)(=O)N1CCC2(CC1)CC(NCc1ccco1)c1ccccc12` (centres undefined), -9.53%; that for `COCCN(Cc1nc2c(cnn2C)c(=O)[nH]1)C(C)COC` (centres undefined), 20.57%.
Consider `O=C(NCCNc1ncccn1)C1CC(=O)N(Cc2ccccn2)C1` (centres undefined), for which the INHIBITION was 35.65%.
Turning to `CNC(=O)c1cccc(NCCOc2ccc(CC#N)cc2)c1C`, the INHIBITION worked out at 34.46%.
Turning to `Cc1nnc(NC(=O)c2c3c(nn2C2CCS(=O)(=O)C2)CCC3)s1` (centres undefined), the INHIBITION was 48.68%.
The result for `O=C(N[C@H]1CN2CCC1CC2)c1cc(Cn2cnc3ccccc32)[nH]n1` reads 48.93%; that for `Cc1ccc(CC(=O)N2CCCN(Cc3nccn3C)CC2)cn1`, 5.72%.
Regarding `COCCCn1cnnc1C(C)NC(=O)c1[nH]c2ccc(C)cc2c1C` (centres undefined), the INHIBITION is given as 23.6%.
On to `CCn1cc(CN2C[C@@H]3CCCN3C[C@H]2CCSC)cn1`, for which the INHIBITION was -25.95%.
The result for `Cc1ccc(C(=O)N2CCC3(CCN(c4ccsc4)C3=O)C2)cn1` (centres undefined) reads 52.66%.
In the case of `COc1ccc(CN2CCO[C@@H]3C[C@@H](C(=O)NC(C)C)C[C@H]32)cc1`, the INHIBITION came to 3.72%.
The result for `O=C(CCC1CCCO1)NCc1ccccc1Cn1cncn1` (centres undefined) reads 64.16%; that for `CNC(=O)COc1ccccc1CNCc1c(C)noc1C`, 57.75%.
With `CC(C)C(O)CCNC(=O)Nc1cc(F)ccc1-n1cccn1` (centres undefined), the INHIBITION was found to be 37.43%.
As to `Cc1cccc(COC[C@@H]2CC[C@H]3[C@H](CCN3C(=O)CC3CC3)O2)n1`, the INHIBITION is recorded as 51.72%.
Take `CC(=O)NCCNC(=O)CN1CCOC(Cn2cccn2)C1` (centres undefined): the INHIBITION was -21.68%.
The result for `COc1cccc(S(=O)(=O)N2CCCc3c(OC)nn(C)c3C2)c1` reads 39.57%.
The result for `CN(C)Cc1nnc2n1CCCN(C(=O)c1c[nH]cn1)C2` reads -51.91%; that for `CC(C)(C)n1ncc2c1NC(=O)CC2c1ccc(C#N)cc1` (centres undefined), 7.42%; that for `Cc1cc(C)c(CNC(=O)N2CCN(c3cnccn3)CC2)c(=O)[nH]1`, 63.95%.
The result for `COc1ccc(Cl)cc1CN(CC(N)=O)C(C)C` reads 50.46%; that for `COc1nc2c(cc1C(=O)N1C[C@H](N)C[C@H]1C(=O)NC(C)C)CCC2`, 43.8%; that for `CCOc1c(Br)cc(C2c3c(n[nH]c3C)N=C3COC(=O)C32)cc1OC` (centres undefined), -54.78%.
As to `Cc1csc(C(=O)N2CCC3(CC(N(C)c4ccncn4)C3)C2)c1` (centres undefined), the INHIBITION stood at -18.68%.
As to `O=C(C1CCCC1)N1CC2(CCN(C3COC3)CC2)Cc2ccccc21`, the INHIBITION is on record as -3.1%.
The result for `CNC(=O)[C@@H]1C[C@H]2CN(C(=O)c3ccco3)C[C@H]2N1C(C)C` reads -11.99%; that for `Cc1cc(C(C)NC(=O)c2c[nH]c(=O)c(Cl)c2)c(C)o1` (centres undefined), 25.72%.
The result for `COc1ccc(OC2CCN(C(=O)CCc3n[nH]c(C)n3)CC2)cc1` reads -2.77%; that for `Clc1ccccc1CCn1ccnc1-c1cn(C2CCNCC2)nn1`, -30.83%.
Consider `CNC(=O)c1cc2c(s1)CCN(C(=O)CCC1CCCN(C)C1)C2` (centres undefined), for which the INHIBITION came out at -4.26%.
The result for `O=C(c1[nH]nc2c1CCCC2)N1CCC(OCCN2CCCCC2)C1` (centres undefined) reads 8.14%; that for `COc1ccc(C(C)NCc2ccc(OC)c(OC)c2OC)cc1F` (centres undefined), -6.67%.

Values taken from ChEMBL document CHEMBL4513216, “Probing the Open Global Health Chemical Diversity Library for Multistage-Active Starting Points for Next-Generation Antimalarials” (ACS Infect Dis, 2020).
